# From PubChem BioAssay
# Target: Streptavidin (Streptomyces avidinii) (UniProt P22629)
# Experiment: streptavidin binders on small-molecule microarray, primary screen, artefact control for SMM compound annotation, biophysical, 635/667 nm fluorescence (AID 1147);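 note: signal reflects streptavidin binding to arrayed compounds as a control protein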
# Details: streptavidin binding, higher = more signal
# Chain of Streptavidin (Streptomyces avidinii) (P22629 whole entry, looked up): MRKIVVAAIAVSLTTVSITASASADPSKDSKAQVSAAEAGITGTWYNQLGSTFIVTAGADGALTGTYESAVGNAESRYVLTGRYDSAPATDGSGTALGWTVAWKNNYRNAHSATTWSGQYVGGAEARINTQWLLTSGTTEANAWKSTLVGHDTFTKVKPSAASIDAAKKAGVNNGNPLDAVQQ
row,Compound,composite z-score
1,O=C1OCC=C[C@H]2OC34C=CCN(c5ccc6ccccc6c5)C(=O)[C@H]3N(CCCCCCO)C(=O)[C@@H]4[C@@H]12 (stereo partly drawn),-0.719
2,[N-]=[N+]=Nc1ccccc1C[C@]1(C(N)=O)N=C(c2ccc(OCCCO)cc2)O[C@H]1c1ccccc1,0.665
3,O=C1OCCC/C=C\[C@H]2OC34C=CCN(Cn5nnc6ccccc65)C(=O)[C@H]3N(CCO)C(=O)[C@@H]4C12 (stereo partly drawn),-0.712
4,COc1cc2c(cc1OC)CN(C(=O)[C@H]1[C@@H]3C(=O)O[C@@H](c4ccccc4)[C@@H](c4ccccc4)N3[C@@H](c3ccc(O)cc3)[C@]13C(=O)Nc1ccc(C#CC4=CCCCC4)cc13)CC2,1.45
5,Cc1ccc(S[C@]2(C(=O)NCC(C)C)CC(=O)N(Cc3cc(C(F)(F)F)cc(C(F)(F)F)c3)[C@@H]2c2ccc(CO)cc2I)cc1,-0.634
6,CCCC[C@@H]1C[C@H]1[C@@H](NC(=O)c1ccco1)c1ccc(C(=O)OC)cc1,0.564
7,O=C1O[C@H](c2ccccc2)[C@H](c2ccccc2)N2[C@H]1[C@@H](C(=O)O)[C@]1(C(=O)Nc3ccc(C#CC4=CCCCC4)cc31)[C@H]2c1ccccc1OCCO,1.97
8,CC(=O)N1Cc2ccccc2C[C@@]2(COC(c3ccc(OCCCO)cc3)=N2)C1=O,1.23

# Test system: not listed separately
# Experiment: small-molecule binders of probe aInhba, primary screen, biochemical, small-molecule microarray, 635/667 nm fluorescence (AID 1148);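 note: score merges 667nm spot fluorescence with signal-to-noise for antibody binding to printed compounds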
# Details: higher = more signal
row,Compound,composite z-score
1,C[N+](C)(C)CCCCNC(=O)[C@H]1C[C@H]2C(=O)N[C@@H](Cc3ccccc3)C(=O)N2[C@H]1c1ccc(O)cc1,0.106
2,[N-]=[N+]=NCc1ccccc1C[C@]1(C(=O)N2CCOCC2)N=C(c2ccc(OCCCO)cc2)O[C@H]1c1ccccc1N=[N+]=[N-],0.0179
3,CC(=O)NCCCC[C@@H]1NC(=O)[C@@H]2C[C@H](C(=O)NCCCCN(C)C)[C@H](c3cccc(OCCO)c3)N2C1=O,-0.154
4,COc1ccc(C(O)C2C=CC3C(=O)N(c4ccccc4)C(=O)C3N2Nc2ccc(C(C)C)cc2)cc1OCc1ccccc1 (stereo not drawn),0.341
5,[N-]=[N+]=Nc1ccccc1[C@H]1OC(c2ccc(OCCCO)cc2)=N[C@@]1(Cc1ccccc1)C(=O)O,0.0342
6,O=C(NCc1ccccc1)[C@@]1(Cc2ccccc2)N=C(c2ccc(OCCCO)cc2)O[C@H]1c1ccccc1,0.161
7,CCOC1=C2C(CN(S(=O)(=O)c3ccc(C)cc3)C2c2ccc(C)cc2)C2C(=O)N(c3ccccc3)C(=O)C2C1 (stereo not drawn),0.0906
8,CCOC(=O)C[C@H]1[C@H](OC(=O)c2ccc(C(=O)c3ccccc3)cc2)[C@@H](NC(=O)c2ccc(-c3ccccc3)cc2)c2cc(OCCCO)ccc2N1C(=O)c1ccccc1,-0.128
9,COCCOC(=O)N1C(=O)[C@@]2(c3cc(C#Cc4ccc(OC)cc4)ccc31)[C@H](c1ccc(O)cc1)N1[C@H](c3ccccc3)[C@H](c3ccccc3)OC(=O)[C@H]1[C@@H]2C(=O)NC[C@H](O)c1ccccc1,-0.0259
10,COc1ccc(C(=O)O[C@H]2CC[C@]3(C)C4=C(CCC3C2(C)C)[C@]2(C)CC[C@H]([C@H](C)CCCC(C)C)[C@@]2(C)CC4)cc1 (stereo partly drawn),-0.103
11,COc1ccc(C(=O)Nc2ccc(CN3C(=O)[C@@]4(O[C@@H](CCn5cc([C@H](O)c6ccccc6)nn5)[C@H]([Si](C)(C)c5ccc(OC)cc5)[C@H]4C)c4ccccc43)cc2)cc1,-0.0405
12,O=C1c2ccccc2[C@@]2(Cc3ccccc3N(CCN3CCOCC3)C2=O)[C@H](c2ccc(CO)cc2)N1Cc1ccccc1,-0.231
13,CC[C@@H]1C=C(C(=O)O)[C@H](c2ccco2)N1S(=O)(=O)c1ccc(C)cc1,0.0228
14,O=C1OCCC/C=C\[C@H]2OC34C=CCN(CCN5CCOCC5)C(=O)[C@H]3N(CCCO)C(=O)[C@@H]4C12 (stereo partly drawn),-0.292
15,COC(=O)[C@@]1(Cc2ccccc2)[C@H]2c3cc(C(=O)N4CCCC4)n(Cc4nc5ccccc5[nH]4)c3C[C@H]2CN1C(=O)c1ccccc1,0.427
16,CC(C)c1ccc(NN2C(C(O)C(c3ccccc3)c3ccccc3)C=CC3C(=O)N(c4ccccc4)C(=O)C32)cc1 (stereo not drawn),0.246
17,C#CCN(Cc1ccccc1Br)C(/C=C/c1ccccc1)CO (stereo not drawn),-0.283
18,O=C1C2C=CC(C(O)c3c(F)cccc3Cl)N(Nc3ccccc3)C2C(=O)N1c1ccccc1 (stereo not drawn),0.153
19,NC(=O)[C@@H]1[C@H]2C(=O)O[C@H](c3ccccc3)[C@H](c3ccccc3)N2[C@H](c2ccc(O)cc2)[C@@]12C(=O)Nc1ccc(C#CC3(O)CCCCCC3)cc12,-0.148
20,CCOC(=O)C[C@H]1[C@H](OC(=O)Cc2ccc3c(c2)OCO3)[C@@H](NC(=O)c2ccc3ccccc3c2)c2cc(OCCCO)ccc2N1C(=O)c1ccccc1,0.0184
